# Compounds with a hit are over-represented: about 4.6% of the library has one in this group of screens.
# TRHR agonist: qHTS for Small Molecule Agonists and Allosteric Enhancers of Human TRH Receptor: Primary Screen for Agonists; Thyrotropin-releasing hormone receptor (Homo sapiens), P34981; TRHR cells, calcium flux fluo-8, FDSS agonist mode; activation, % at 2 µM; hit rate 0.18% among 360,000; AID 493084, 2011
#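 Agonist-mode FDSS calcium read (Ex 480/Em 530, 1 s cycles) in 1536-well TRHR cells with fluo-8 dye, after 10-cycle baseline and 23 nL compound addition; TRH at EC20 (10 nM final) added afterwards for the enhancer phase.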
# D1 agonist: Allosteric Agonists of the Human D1 Dopamine Receptor: qHTS. D(1A) dopamine receptor (Homo sapiens), P21728. HEK293 T-REx D1 cells, calcium flux, agonist mode. activation, % at 2 µM. hit rate 1% among 360,000
# Target sequence (P21728 whole entry, looked up): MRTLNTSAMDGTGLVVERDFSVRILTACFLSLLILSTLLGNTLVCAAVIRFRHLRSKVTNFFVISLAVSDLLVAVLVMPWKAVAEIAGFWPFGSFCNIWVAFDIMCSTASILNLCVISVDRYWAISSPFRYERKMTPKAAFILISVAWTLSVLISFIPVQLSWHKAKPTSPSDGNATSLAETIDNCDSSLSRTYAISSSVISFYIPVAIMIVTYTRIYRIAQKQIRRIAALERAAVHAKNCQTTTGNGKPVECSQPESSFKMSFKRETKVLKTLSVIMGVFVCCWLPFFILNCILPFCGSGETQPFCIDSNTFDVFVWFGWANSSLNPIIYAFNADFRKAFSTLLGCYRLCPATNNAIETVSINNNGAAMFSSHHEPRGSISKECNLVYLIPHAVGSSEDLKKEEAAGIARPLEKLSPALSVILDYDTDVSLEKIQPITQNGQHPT
#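 Agonism was scored from calcium flux recorded over 180 s (1 read/s) after pintool compound addition, following a 10-cycle baseline. Cells were inducible force-coupled HEK293 TREx D1, plated overnight at 30 C and loaded with no-wash calcium dye.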
# D1 PAM: Potentiators of Human D1 Dopamine Receptor: qHTS. potentiation, % at 10 µM. AID 504651, 2011. hit rate 0.036% among 360,000. D(1A) dopamine receptor (Homo sapiens), P21728. HEK293 TREx D1 cells, calcium flux, dopamine EC20 potentiation; in the data active means potentiation above about 30%
# D1 antagonist: Antagonist of Human D 1 Dopamine Receptor: qHTS. HEK293 TREx D1 cells, calcium flux, dopamine EC80; active compounds read low. activity change, negative = inhibition, % at 10 µM. hit rate 3.2% among 360,000. AID 504652, 2011; in the data active means activity change below about -30%
#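 After overnight tetracycline induction at 30 C, force-coupled D1 HEK293 cells took up a no-wash calcium dye at room temperature. Compounds were added and monitored 180 s, and the response to EC80 dopamine was then recorded.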
# TRHR enhancer: qHTS for Small Molecule Agonists and Allosteric Enhancers of Human TRH Receptor: Primary Screen for Enhancers. Thyrotropin-releasing hormone receptor (Homo sapiens), P34981. TRHR cells, fluo-8 calcium fluorescence, EC20 TRH enhancement. enhancement, % at 2 µM. hit rate 0.66% among 360,000. AID 493056, 2011; in the data active means enhancement above about 30%
#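 TRHR-expressing cells loaded with fluo-8 calcium dye were read kinetically (ex 480/em 530) during compound addition, then stimulated with an EC20 of TRH (10 nM final). Enhancement of the Gq-mediated intracellular calcium response was scored.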
# Numbers stand for hits; n = inactive; x = no result given. Unless noted, no stated cut-off is given here; in the data, active means activation above about 30%; inactive means the rest.
SMILES,TRHR agonist,D1 agonist,D1 PAM,D1 antagonist,TRHR enhancer
CCOC(=O)C1CCCN(C(=O)C2CCN(S(=O)(=O)c3cnc[nH]3)CC2)C1 (stereo not given),n,n,n,-41.0,n
CN1/C(=C\P(=O)(N(C)C)N(C)C)C(C)(C)c2ccccc21,n,n,n,-37,n
O=C(O)c1ccc(NS(=O)(=O)c2ccc3c(c2)C2C=CCC2C(c2ccccc2F)N3)cc1 (stereo not given),n,n,n,-34.9,n
CCCC(=O)C1=C(c2ccc(C)cc2)N(C(=O)CCC)n2cnnc2S1,n,n,n,x,n
COc1ccc(-c2cn3nc(N4CCCC(C(=O)Nc5cccc(OC)c5)C4)sc3n2)cc1 (stereo not given),n,n,n,n,n
c1csc(-c2noc(COc3ccc4c(c3)CCCC4)n2)c1,n,n,n,-39,n
COc1cc(CNCCO)cc(Br)c1OCc1ccccc1Cl,n,69,n,n,n
CCCCCc1ccc(OCCCC[n+]2ccccc2)c(CCCCC)c1,n,96,n,n,n
CNC(=S)N(CCc1c(C)[nH]c2ccc(Cl)cc12)Cc1cccnc1,n,31,n,n,n
CC(C)(C)NS(=O)(=O)c1ccc(CCC(=O)Nc2ccc3c(c2)OCCO3)cc1,n,n,n,n,n
CCCCN(CCCC)S(=O)(=O)c1ccc(C(=O)Nc2sc3c(c2C(N)=O)CCN(CC)C3)cc1,n,78.5,n,n,n
COC(=O)c1ccc(C(=O)OC)c(NC(=O)c2cnn3c(C(F)F)cc(-c4ccccc4)nc23)c1,n,n,n,n,n
COc1cccc(N2CC(NC(=O)c3cccs3)CC2=O)c1 (stereo not given),n,n,n,x,n
COc1ccc(S(=O)(=O)c2c(Nc3c(C)cccc3C)sc(C(=O)c3ccc4c(c3)OCO4)c2N)cc1,n,31.4,n,n,n
COC(=O)c1cc(CNC(=O)c2ccccc2Cl)ccc1OC,n,n,n,-30,n
CCOc1ccc(S(=O)(=O)NCC(c2ccco2)S(=O)(=O)c2cccs2)cc1 (stereo not given),n,n,n,x,n
CC(C)c1ccc(NC(=O)CCCN2C(=S)NC(C)(C)CC2C)cc1 (stereo not given),n,n,n,-32.6,n
CCOC(=O)c1sc2nc(CSc3ccccc3)nc(N3CCCN(C)CC3)c2c1C,n,30.5,n,n,n
Clc1ccc(CN2C3=NCCN3c3ccccc32)cc1Cl,n,35,n,n,n
COc1ccc(CNC(=O)C/C(C)=N/NC(=O)COc2ccc(C)cc2Br)cc1,n,n,n,n,32
Cc1n[nH]c(=S)n1/N=C/c1ccccc1OCc1ccc(Cl)cc1,n,n,n,-87,n
Cn1c(=O)n(CCOc2ccc([N+](=O)[O-])cc2)c2ccccc21,n,n,n,-59.1,n
Cc1ccc(NC(=S)N2CCC(N(C)CC3CCCO3)CC2)cc1 (stereo not given),n,n,n,-40,n
CC(C)(C)OC(=O)N1CCC(c2c(C(=O)NCCN3CCC(Cc4ccccc4)CC3)cnn2-c2ccccc2)CC1,n,56.4,n,n,n
Cc1ccc2nc(NC(=O)COC(=O)c3ccco3)sc2c1,n,n,n,n,n
SMILES,TRHR agonist,D1 agonist,D1 PAM,D1 antagonist,TRHR enhancer
Cc1cccc(N(CC(=O)NCCSCc2ccco2)S(=O)(=O)c2ccccc2)c1,n,n,n,n,n
COc1ccc2c(c1)c1c(c(=O)n(-c3ccc(OC)c(OC)c3)c(=O)n1CC(=O)N1CCCC1)n2C,n,n,n,n,n
COc1ccccc1/C=C/C(=O)c1ccccc1,n,n,n,n,n
CCC(C)NCCOCCOc1ccc(Cl)c2ccccc12 (stereo not given),n,57.5,n,-45.2,n
COc1ccc2nc(N3CCN(C(=O)C4CC4)CC3)sc2c1,n,n,n,x,n
Cc1ccc(OCCCC(=O)Nc2sc3c(c2C(N)=O)CCCC3)cc1,n,n,n,n,n
O=C(Cc1ccc([N+](=O)[O-])cc1)Nc1ccc2c(c1)OCO2,n,n,n,n,n
CCOc1ccc(NC(=O)CSc2cc(C)c3ccccc3n2)cc1,n,n,n,n,n
Cc1ccc(NC(=O)CCN2C(=O)c3cccc4cccc(c34)C2=O)cc1,n,n,n,-32.6,n
CN1CCN(C2=Cc3ccccc3Sc3cc(F)c(Cl)cc32)CC1,n,n,n,-70,n
CCCN1C(=O)C(NC(=O)c2ccccc2OC)(C(F)(F)F)C(C(=O)OC)=C1C (stereo not given),n,n,n,n,n
CC1=CN2C(=N)/C(=C\c3cn(CCCOc4ccccc4)c4ccccc34)C(=O)N=C2S1,n,31,n,n,n
Cc1c(/C=N/NC(=O)c2cccs2)c2ccccc2n1Cc1ccccc1Cl,n,n,n,-99.4,n
COc1ccc(-c2[nH]n(-c3ccc([N+](=O)[O-])cc3)c(=O)c2C=NCc2ccncc2)cc1,n,n,n,-31,n
O=C(CSc1n[nH]c(=O)n1Cc1ccccc1)Nc1ccc(F)c(F)c1F,n,34,n,n,n
CN(CC(=O)Nc1cc(S(=O)(=O)N2CCCCCC2)ccc1Cl)Cc1ccc2c(c1)OCO2,n,n,n,n,n
Cc1ccnc(NC(c2ccccc2F)c2ccc3cccnc3c2O)c1 (stereo not given),n,n,n,n,n
CCOc1ccc(CCNC(=O)CN2C(=O)NC3(CCCC3)C2=O)cc1OCC,n,n,n,-39,n
Oc1ccc(Br)cc1-c1nc2cnccn2c1NC1CCCC1,n,n,n,n,n
COc1cccc(-n2cc(C(=O)Oc3cccc(C(F)(F)F)c3)c3ccccc3c2=O)c1,n,n,n,n,n
CCOc1ccc(Cn2c(CNS(=O)(=O)c3cccc(Cl)c3)nc3cccnc32)cc1,n,n,n,-80,n
CCOc1ccc(N2C(=O)C3C(c4ccccc4)=NN(c4ccccc4)C3C2=O)cc1 (stereo not given),n,n,n,n,n
COc1ccc(C(=O)Nc2nnc(C)s2)cc1,n,n,n,n,n
COc1ccc(C(=O)N/C(=C\c2ccc([N+](=O)[O-])cc2)C(=O)NC(CCSC)C(=O)O)cc1 (stereo not given),n,111,n,-33,n
